According to PubChem BioAssay (EPA / NIEHS):
The source made the active and inactive calls. The calls were made as follows: active = hit-call score of the fitted dose curve at least 0.9, where 1 is the maximum; inactive = score below 0.9.

experiment: ATG_DR4_LXR_CIS: Attagene CIS-FACTORIAL HepG2 Assay for human Liver X Receptor (LXR), DR4 submotif (AID 2282929); conditions: HepG2 Attagene DR4 cis-reporter, mRNA transcription; actives raise or lower the signal
Method: ATG_CIS is a cell-based, multiplexed-readout assay that uses HepG2, a human liver cell line, with measurements taken at 24 hours after chemical dosing in a 24-well plate.ATG_DR4_LXR_CIS is one of 52 assay component(s) measured or calculated from the ATG_CIS assay. It is designed to make measurements of mRNA induction, a form of inducible reporter, as detected with fluorescence intensity signals by Reverse transcription polymerase chain reaction (RT-PCR) and Capillary electrophoresis technology.Data from the assay component ATG_DR4_LXR_CIS was analyzed into 1 assay endpoint. This assay endpoint, ATG_DR4_LXR_CIS, was analyzed with bidirectional fitting relative to DMSO as the negative control and baseline of activity. Using a type of inducible reporter, measures of mRNA for gain or loss-of-signal activity can be used to understand the reporter gene at the transcription factor-level as they relate to the gene NR1H2 and NR1H3. Furthermore, this assay endpoint can be referred to as a primary readout, because this assay has produced multiple assay endpoints where this one serves a reporter gene function. To generalize the intended target to other relatable targets, this assay endpoint is annotated to the nuclear receptor intended target family, where the subfamily is non-steroidal.
Human liver HepG2 cells are transiently transfected with multiple reporter transcription units (MRTUs) in 6-well plates using FuGene 6 reagent (Roche; 3 ml FuGene/1 mg DNA). The MRTU constructs are regulated by a cis-regulating element (promoter). […] A major difference between the CIS and TRANS system is that in CIS activities of endogenous TFs are measured, whereas the TRANS assay evaluates changes in activities of exogenous, chimeric NR-Gal4 proteins. […] At the end of 24 hour incubation, total RNA was isolated using TriZol reagent (Invitrogen). The isolated RNA is then reverse-transcribed using oligo(dT) primer and Mo-MLV reverse transcriptase (Invitrogen) with DNAse I (Ambion) treatment for 30 min. The one-tenth of the produced cDNA was amplified by PCR using Taq DNA polymerase (Invitrogen) and two reporter sequence-specific primers. The PCR products were fluorescently labeled by primer extension with 6-arboxyfluorescein (6-FAM) 5'-labeled reporter sequence-specific primer (2 min at 95 C, 20 s at 68 C and 10 min at 72 C) and these products were digested with 5U of HpaI (New England Biolabs) for 2h at 37 C. The fragments were purified using Qiaquick PCR columns (Qiagen), analyzed on an ABI 3130xL genetic analyzer (Applied Biosystems) with peak positions identified by using a set of X-rhodamine (ROX)-labeled MapMarker1000 molecular weight standards (BioVentures). The raw capillary electrophoresis data was processed using Attagraph software (Attagene).

Row | SMILES | outcome | AC50
1 | COc1ccc(OC)c(OC)c1 | inactive | 
2 | NCCCCCCN | inactive | 
3 | CCCc1ccccc1O | inactive | 
4 | Nc1cc(Cl)c(O)c(Cl)c1 | inactive | 
5 | COc1cccc(OC)c1 | inactive | 
6 | CCC(C)(O)CCC=C(C)C (stereo not given) | inactive | 
7 | C=C(C)C(=O)O[C@H]1C[C@@H]2CC[C@@]1(C)C2(C)C |  | 26.7 µM (active)
8 | CCCC(=O)c1cc(O)c(O)cc1O | inactive | 
9 | C=CC(C)(O)CCC=C(C)CCC=C(C)C (stereo not given) | inactive | 
10 | CC(C=O)Cc1ccc(C(C)C)cc1 (stereo not given) | inactive | 
11 | CCCCOCCOCCOCCOCCO | inactive | 
12 | O=c1[nH]nnc2ccccc12 | inactive | 
13 | O=C1C(c2[nH]c3ccc(S(=O)(=O)O)cc3c2O)=Nc2ccc(S(=O)(=O)O)cc21 | inactive | 
14 | CC1(C)C(=O)N(Br)C(=O)N1Cl | inactive | 
15 | CCCC(=O)C(C)=O | inactive | 
16 | COc1cc(C=O)ccc1OC(=O)C(C)C | inactive | 
17 | CC(=O)O[C@]1(C(C)=O)CC[C@H]2[C@@H]3C[C@H](C)C4=CC(=O)CC[C@]4(C)[C@H]3CC[C@@]21C | inactive | 
18 | C=C(C)C(=O)OCCOC(=O)CC(C)=O | inactive | 
19 | CC(=O)OCC=Cc1ccccc1 | inactive | 
20 | CSc1nc(NC2CC2)nc(NC(C)(C)C)n1 | inactive | 

Row | SMILES | outcome | AC50
21 | CC(=O)Nc1ccc(CC(=O)O)cc1 | inactive | 
22 | CCCCC(CC)COCCC#N (stereo not given) | inactive | 
23 | COC(C)CCO (stereo not given) | inactive | 
24 | Cc1ccc(C(=O)O)o1 | inactive | 
25 | Cc1cc(C2(c3cc(C)c(O)cc3C)OS(=O)(=O)c3ccccc32)c(C)cc1O | inactive | 
26 | CC(C)(CO)[N+](=O)[O-] | inactive | 
27 | CC[C@]12CCCN3CCc4c(n(c5ccccc45)[C@@](O)(C(=O)OC)C1)[C@@H]32 | inactive | 
28 | COc1ccc(Nc2ccccc2)c(C)c1 |  | 46 µM (active)
29 | C=C(C)C(=O)OCc1ccccc1 | inactive | 
30 | O=S(=O)(O)NC1CCCCC1 | inactive | 
31 | C[C@H]1C[C@H]2[C@@H]3CCC4=CC(=O)C=C[C@]4(C)[C@@]3(F)[C@@H](O)C[C@]2(C)[C@@]1(O)C(=O)COP(=O)(O)O | inactive | 
32 | C=CC(=O)NCOCC(C)C | inactive | 
33 | CCCCCCOC(=O)CC | inactive | 
34 | CC(C)(C)c1cc(CCC(=O)NN)cc(C(C)(C)C)c1O | inactive | 
35 | O=C(Cl)c1cccc(C(=O)Cl)c1 | inactive | 
36 | CC[Si](OC(C)=O)(OC(C)=O)OC(C)=O | inactive | 
37 | S=C(S)NCCNC(=S)S | inactive | 
38 | Clc1sc(Cl)c(Cl)c1Cl | inactive | 
39 | CC1CC(OC(=O)c2ccccc2O)CC(C)(C)C1 (stereo not given) | inactive | 
40 | CCCC[n+]1ccccc1 | inactive | 
